Measured values from PubChem BioAssay AID837 (The Scripps Research Institute Molecular Screening Center, 2007).
The source made the active and inactive calls.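 How the source made its calls: active means relative FRET score above 0.01, or acceptor fluorescence over 30% below the sample-well median; inactive means the rest.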

biological target: Protein Rev (Human immunodeficiency virus type 1 group M subtype B (isolate WMJ22)) (UniProt P05866); assay: disruptors of Rev peptide-RRE RNA complex – biochemical, FRET, acceptor and relative FRET calls, confirmation (AID 837); conditions: Fl-Rev peptide / Cy5-RRE RNA FRET, 1536-well; at 8 µM;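 further: relative FRET combines rise in Cy5 acceptor with fall in fluorescein donor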
Sequence (P05866 whole entry, looked up): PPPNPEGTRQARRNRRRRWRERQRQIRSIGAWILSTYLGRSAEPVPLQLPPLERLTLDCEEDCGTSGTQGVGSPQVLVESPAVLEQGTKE

Question: Which outcome does the source give for CC(NC1CCCCC1)C(O)C12CC3CC(CC(C3)C1)C2 (stereo not given) here?
Answer: inactive

Question: With c1ccc(C(OCCN2CCNCC2)c2ccccc2)cc1 as the compound, how does the outcome read?
Answer: inactive

Question: For CNCC(O)c1cccc(OC(=O)c2ccccc2C)c1 (stereo not given), which outcome is on record?
Answer: inactive

Question: COc1ccc(CCNCc2ccc(SC)cc2)cc1 was tested. Which outcome did it give?
Answer: inactive

Question: Which outcome does the source give for CN1C2CCC1CC(OC(=O)c1cc(Cl)cc(Cl)c1)C2 (stereo not given) here?
Answer: inactive

Question: With CC1CCC(NCCc2ccc3c(c2)OCO3)CC1 (stereo not given) as the compound, how does the outcome read?
Answer: inactive

Question: OC(Cc1ccccc1)(c1ccccc1)C1CN2CCC1CC2 (stereo not given) was tested. Which outcome did it give?
Answer: inactive

Question: For Cc1ccc(-c2nc(N(C)C3CCN(C)CC3)c3ccccc3n2)cc1, which outcome is on record?
Answer: inactive

Question: COc1ccc(CCNC(C)CCc2ccc(OC)cc2)cc1 (stereo not given) was tested. Which outcome did it give?
Answer: active

Question: COc1ccc(CCC(C)NCCc2ccccc2)cc1 (stereo not given) was tested. Which outcome did it give?
Answer: inactive
